Bioassay records deposited in PubChem BioAssay by National Center for Advancing Translational Sciences (NCATS).
L3MBTL1 inh = inhibitors of human L3MBTL1. Potency, µM (top dose mostly 57.1 µM), most hits filed as inhibitors. Q9Y468. 230,000 tested, 0.66% active. AlphaScreen L3MBTL1–H3K9me1 peptide binding; note: nearly all actives have a fitted effect of over 60% in size
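First, the protein-peptide complex forms for 30 min at room temperature (L3MBTL1 50 nM, biotinylated H3K9me1 peptide 75 nM). Next, compounds are pin-transferred and incubated 30 min. Finally, AlphaScreen beads are added and read after 30 min.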
APEX1 inh = APE1 (human) endonuclease inhibition. recombinant APE1, TAMRA/BHQ-2 abasic DNA cleavage fluorescence. 350,000 tested, 0.35% active. Potency, µM (top dose mostly 65.8 µM), actives largely listed as inhibitors. P27695; note: nearly all actives have a fitted effect of over 55% in size
Target sequence (P27695 whole entry, looked up): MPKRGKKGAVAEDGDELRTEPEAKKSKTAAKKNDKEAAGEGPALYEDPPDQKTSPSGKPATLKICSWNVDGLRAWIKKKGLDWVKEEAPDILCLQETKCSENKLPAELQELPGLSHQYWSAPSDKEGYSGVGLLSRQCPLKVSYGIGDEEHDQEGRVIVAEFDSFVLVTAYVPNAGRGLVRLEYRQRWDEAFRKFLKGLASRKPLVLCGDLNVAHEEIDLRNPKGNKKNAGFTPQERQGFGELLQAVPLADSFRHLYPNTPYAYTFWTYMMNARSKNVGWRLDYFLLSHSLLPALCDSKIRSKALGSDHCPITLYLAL
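0.75 nM APE1 + cpd, 15 min RT; start w/ 50 nM TAMRA/BHQ-2 THF-abasic dsDNA; kinetic fluor 525/598 nm ×3 reads @60 s; Δ(read3−read1); normalized to DMSO and NSC13755 control wells.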
BLM inh = Bloom syndrome helicase (human) inhibition; 350,000 tested, 0.2% active; AID 2528; Potency, µM (top dose mostly 56.1 µM), most hits filed as inhibitors; P54132; recombinant BLM DNA unwinding, fluorescence dequenching; note: nearly all actives have a fitted effect of over 35% in size
RECQ1 inh-1 = inhibitors of human RECQ1 DNA helicase; P46063; RECQ1 DNA unwinding, red fluorescence kinetic read; Potency, µM (highest dose often 57.3 µM), usual class: inhibitors; 240,000 tested, 0.54% active; AID 2549; note: nearly all actives have a fitted effect of over 30% in size
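RECQ1T1 50 nM; forked duplex (20 bp + 30-nt ss tails) 200 nM, ATP 2 mM final; pH 8.0, 2 mM MgCl2, 2.5 ug/ml poly(dI-dC); 15 min compound preincubation; discontinuous kinetic read over 2 h at RT.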
RECQ1 inh conf = confirmation of human RECQ1 helicase inhibitors. shares compounds with RECQ1 inh-1. RECQ1 helicase DNA unwinding, fluorescence. Potency, µM (doses to about 229 µM), most hits filed as inhibitors. 610 tested, 28% active. AID 2708; note: nearly all actives have a fitted effect of over 45% in size
RECQ1 ADP FP = counter-screen for RECQ1 inhibitors: ADP displacement | shares compounds with RECQ1 inh-1 | ADP fluorescence polarization displacement counterscreen | Potency, µM (highest dose often 228 µM), hits mostly inhibitors | 530 tested, 27% active | AID 2711; note: nearly all actives have a fitted effect of over 45% in size
RECQ1 inh-2 = RECQ1 helicase inhibition confirmed, round 2; AID 504841; recombinant RECQ1 DNA unwinding, red fluorescence; Potency, µM (doses to about 119 µM), usual class: inhibitors; shares compounds with RECQ1 inh-1; 1,100 tested, 15% active; note: nearly all actives have a fitted effect of over 50% in size
A number is an active result; 0 = inactive; ? = inconclusive; - = not tested or not shown; ! = not active in a repeat. Most compounds without a hit are left out; they make up all but 0.78% or so of the library. Calls come from the whole dose curve; as a rule, active = well fitted curve in the direction sought with a large enough effect; inconclusive = small, poorly fitted or top-dose-only effect, or another doubt; inactive = no such curve, though single readings can be large; an effect the other way counts as inactive or inconclusive.

SMILES	L3MBTL1 inh	APEX1 inh	BLM inh	RECQ1 inh-1	RECQ1 inh-2	others
CCOC(=O)Nc1ccc(OCc2nnc3c4ccccc4c(C)nn23)cc1	0	0	0	0	-
Cc1ccc(Nc2ccc(N)cc2S(=O)(=O)O)cc1	?	?	0	?	0
COc1ccc(C2CC(=O)c3cnc(NC(=O)c4ccco4)nc3C2)cc1 (configuration not stated)	-	0	0	-	-
COc1ccc(C(=O)Nc2nc(C)cc(C)n2)cc1	0	0	0	?	0
Cc1ccc(C(=O)CSc2nnnn2Cc2ccccc2)cc1C	-	0	0	?	0
CC(=O)C1=C(c2ccccc2)NC(=O)NC1c1ccc2c(c1)OCO2 (configuration not stated)	0	0	0	-	-
CSc1nnc(-c2ccccc2)c(-c2ccccc2)n1	0	0	0	0	-
O=C(CCc1ccc(O)cc1)c1c(O)cc(O)cc1O	-	0	0	13µM!	0
Cc1cccc(NC(=O)C2C(c3ccccc3)C2(Cl)Cl)c1 (configuration not stated)	0	0	0	?	0
COCCN1CSC(=S)N(Cc2ccco2)C1	0	0	0	0	-
O=C(CSc1c2c(nc3ccccc13)CCCC2)NCc1ccco1	-	0	0	14µM	0	RECQ1 inh conf=0;RECQ1 ADP FP=?
C=CCNc1oc(-c2cccc(Br)c2)nc1C#N	-	0	-	-	-
Cc1cc(I)ccc1Nc1c(C(=O)NOCC2CC2)cc(F)c(F)c1F	-	0	0	0	-
Cc1ccc(NC(=O)Cn2nnnc2-c2ccccc2N)cc1	-	-	0	-	-
COc1ccc(NC2=C(NCCO)C(=O)c3ccccc3C2=O)cc1	?	0	0	0	-
CCOc1ccc(Sc2cc(C(=O)NCc3ccccc3Cl)c3ccccc3n2)cc1	-	-	0	-	-
COc1cc(/C=C(\C#N)c2nc3ccccc3[nH]2)cc(OC)c1O	0	?	0	?	56µM
N#Cc1c(N)oc(-c2ccco2)c1-c1ccco1	0	?	0	0	-
CCOc1ccccc1CNC(=O)c1cnc2sc(N3CCCCCC3)nn2c1=O	-	-	0	-	-
COC(=O)Nc1ccc(S(=O)(=O)N2CCCC(C(=O)Nc3cccnc3)C2)cc1 (configuration not stated)	-	0	0	0	-	RECQ1 inh conf=0;RECQ1 ADP FP=0
CCOc1ccc(N2CC(c3nc(-c4cc(OC)c(OC)c(OC)c4)no3)CC2=O)cc1 (configuration not stated)	-	-	0	-	-
Cc1c(NC(=O)C(C)OC(=O)CC2Sc3ccccc3NC2=O)c(=O)n(-c2ccccc2)n1C (configuration not stated)	0	0	0	0	-	RECQ1 inh conf=0;RECQ1 ADP FP=0
COc1cccc(C(=O)N2CCC(N3CCN(Cc4ccc(F)cc4)C(=O)C3=O)CC2)c1	-	-	0	-	-
CCOc1ccc(C2NC(=O)c3c(COC)cc(C)nc3N2Cc2ccccc2)cc1OC (configuration not stated)	-	-	0	-	-
CSCC[C@H](NC(=O)[C@H](CCCNC(=N)N)NC(=O)[C@H](Cc1ccc(O)cc1)NC(=O)[C@@H]1CCCN1C(=O)CNC(=O)[C@H](CCC(=O)O)NC(=O)[C@H](CC(=O)O)NC(=O)[C@H](CCCCN)NC(=O)[C@H](CCCCN)NC(=O)[C@H](CCC(=O)O)NC(=O)[C@H](C)N)C(=O)N[C@@H](CCC(=O)O)C(=O)N[C@@H](Cc1cnc[nH]1)C(=O)N[C@@H](Cc1ccccc1)C(=O)N[C@@H](CCCNC(=N)N)C(=O)N[C@@H](Cc1c[nH]c2ccccc12)C(=O)NCC(=O)N[C@@H](CO)C(=O)N1CCC[C@H]1C(=O)N1CCC[C@H]1C(=O)N[C@@H](CCCCN)C(=O)N[C@@H](CC(=O)O)C(=O)O	-	0	0	0	-
SMILES	L3MBTL1 inh	APEX1 inh	BLM inh	RECQ1 inh-1	RECQ1 inh-2	others
CC1CCC/C(=C\Nc2ccc(O)cc2)C1=O (configuration not stated)	?	0	0	?	0
CCCCc1cc(=O)oc2cc(C)c(CN3CCCC3)c(O)c12	?	0	?	12.6µM	?	RECQ1 inh conf=20µM;RECQ1 ADP FP=50.1µM
COc1ncnc2c1NC1=C(S2)C(=NCCC(=O)O)CC(C)(C)C1	0	?	?	?	79.4µM
CSc1nnc(-c2ccco2)c(-c2ccco2)n1	-	?	?	?	0
CCCn1c2ccccc2c2cnn(CC(=O)Nc3cccc(C(=O)OCC)c3)c(=O)c21	-	-	0	-	-
Cc1cccc(N2CCN(C(=O)Cn3ncc4c3-c3ccccc3OC4)CC2)c1C	-	-	0	-	-
CCCCn1c(Cl)nc2c1c(=O)n(C)c(=O)n2C	0	0	0	?	0
COc1cc(/C=N/NC(=O)COc2c(C)cc([N+](=O)[O-])cc2C)ccc1OC(=O)c1ccccc1Br	0	0	0	0	-
CC1CCN(S(=O)(=O)c2ccc(NC(=O)N3c4ccccc4Sc4ccccc43)cc2)CC1	0	0	0	0	-	RECQ1 inh conf=0;RECQ1 ADP FP=0
Cc1ccc(/C=N/Nc2cn[nH]c(=O)n2)o1	0	0	0	0	-
N#Cc1c(-c2ccc(Br)cc2)no[n+]1[O-]	-	0	-	-	-
COc1ccc(NC(=O)CSc2nc3ccsc3c(=O)n2CCCCCC(=O)O)cc1	-	0	0	0	-	RECQ1 inh conf=?;RECQ1 ADP FP=0
COC(=O)c1ccc(-c2csc(NC(=O)c3ccc(S(=O)(=O)N4CCc5ccccc5C4)cc3)n2)cc1	0	0	0	0	-	RECQ1 inh conf=0;RECQ1 ADP FP=0
CN(C)c1ccc(/C=C/C=C2/SC(=S)N(c3ccccc3)C2=O)cc1	4.47µM	0	0	1.41µM	-	RECQ1 inh conf=3.55µM;RECQ1 ADP FP=?
Cc1csc(N/N=C/c2ccc(O)c([N+](=O)[O-])c2)n1	-	?	?	14µM	-	RECQ1 inh conf=0;RECQ1 ADP FP=?
CCc1ccc(OCC2c3cc(OC)c(OC)cc3CCN2C(=O)Cc2ccc(OC)c(OC)c2)cc1 (configuration not stated)	-	-	0	-	-
CC(NC(=O)c1ccc(F)cc1)c1nc2ccccc2[nH]1 (configuration not stated)	-	-	0	-	-
CC(=O)O[C@@H]1C(CO[Si](C)(C)C(C)(C)C)=C(Br)C(=O)[C@@H]2O[C@]12C	-	0	0	0	-
CSc1cccc(NC(=O)C2CCCN(S(=O)(=O)c3ccc4c(c3)CCCN4C(C)=O)C2)c1 (configuration not stated)	-	-	0	-	-
Cc1c(NC(=O)c2ccc(-c3ccc(F)cc3)o2)cccc1-c1nc2ncccc2o1	-	-	0	-	-
NC(=S)NNC(N)=S	-	0	-	0	-
O=C(O)c1cc(N/N=C/c2ccc(N3CCOCC3)s2)ccc1Cl	20µM	15.8µM	0	14.1µM	-	RECQ1 inh conf=0
CCOC(=O)/C(N=Nc1sc(C(=O)OCC)c(C)c1C(=O)OCC)=C(\C)O	0	0	0	0	-
CCCSCCCNC(=O)C1CCN(c2nn3cc(-c4ccc(F)cc4)nc3s2)CC1	-	-	0	-	-
COc1cnc(-c2ccccn2)nc1Oc1cccc(C(F)(F)F)c1	-	0	0	-	-
O=C(NCc1ccccc1Cl)c1ccc2c(O)c(S(=O)(=O)c3ccccc3)c(=O)[nH]c2c1	-	-	0	-	-
Cc1nn2c(COc3ccc(NC(=O)C(C)C)cc3)nnc2c2ccccc12	-	0	0	?	0
O=C(O)c1ccc(N2C(=O)/C(=C/C=C/c3ccccc3)SC2=S)cc1	0	0	0	0	-
Cn1c(=O)c2nc3ccc(NC(=O)C(F)(F)F)cc3nc2n(C)c1=O	-	-	0	-	-
